Reference: the supplement of paper PMC12808144
Structures can show the parent of a compound that is named as a salt. A number with no mark means an inactive call.

tested on: Mel-DCC-11; experiment: cell viability relative to DMSO control (fraction of DMSO control); higher = less cytotoxic, active = 0.5 or less; conditions: 1 µM; 120 h
Procedure, shortened: (§1)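 A library of 315 approved anti-cancer drugs (TargetMol) was acoustically pre-spotted into 384-well plates and tested at 1 µM in duplicate for 120 h. Cells were added in 40 µl per well: NHEM-hTERT immortalized melanocytes at 2500/well, and patient-derived Mel-DCC-11 and its resistant subline Mel-DCC-11-R at 1500/well. The subline was tested both alone and with 8 µM of its selecting drug. Viability was read by ATPlite 1step luminescence, normalised to DMSO controls and averaged over duplicates.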

SMILES | cell viability
COc1cc2nccc(Oc3ccc(NC(=O)NC4CC4)c(Cl)c3)c2cc1C(N)=O [Lenvatinib] | 1.26
CN(C)C/C=C/C(=O)Nc1cc2c(Nc3ccc(F)c(Cl)c3)ncnc2cc1O[C@H]1CCOC1.O=C(O)/C=C\C(=O)O.O=C(O)/C=C\C(=O)O [Afatinib Dimaleate] | 0.711
CC(C)CN(C[C@@H](O)[C@H](Cc1ccccc1)NC(=O)O[C@H]1CCOC1)S(=O)(=O)c1ccc(N)cc1 [Amprenavir] | 0.769
COC(=O)N[C@@H](C)CNc1nccc(-c2cn(C(C)C)nc2-c2cc(Cl)cc(NS(C)(=O)=O)c2F)n1 [Encorafenib] | 0.236 (active)
COC(=O)/C=C/C(=O)OC [Dimethyl fumarate] | 1.12
Cl.Cl.Cl.Cl.Cl.Cl.Cl.Cl.c1cc(CN2CCCNCCNCCCNCC2)ccc1CN1CCCNCCNCCCNCC1 [AMD 3100 octahydrochloride] | 1.17
Oc1c(I)cc(Cl)c2cccnc12 [Clioquinol] | 0.864

tested on: NHEM-hTERT; experiment: as above; conditions: 1 µM; 120 h
Procedure, shortened: as §1

SMILES | cell viability
CCCc1cc(C)[nH]c(=O)c1CNC(=O)c1cc(-c2ccnc(N3CCN(C)CC3)c2)cc2c1cnn2C(C)C | 1.01
C[C@@H](CN1CC(=O)NC(=O)C1)N1CC(=O)NC(=O)C1.Cl [Dexrazoxane HCl] | 1.2
N#CC1(c2ccc(NC(=O)c3cccnc3NCc3ccncc3)cc2)CCCC1 [Apatinib] | 0.966
CS(=O)(=O)CCNCc1ccc(-c2ccc3ncnc(Nc4ccc(OCc5cccc(F)c5)c(Cl)c4)c3c2)o1.Cc1ccc(S(=O)(=O)O)cc1.Cc1ccc(S(=O)(=O)O)cc1.O [Lapatinib ditosylate monohydrate] | 1.05
CC(O)(P(=O)([O-])O)P(=O)([O-])O.[Na+].[Na+] [Sodium etidronate] | 0.984
COc1ccc([C@@H]2CC(=O)c3c(O)cc(O)cc3O2)cc1O [Hesperetin] | 0.971
C[C@H](Nc1ncnc2nc[nH]c12)c1cc2cccc(Cl)c2c(=O)n1-c1ccccc1 [Duvelisib] | 0.912
CCOC(N)=O [Urethane] | 1.09
CC[C@H](Nc1ncnc2[nH]cnc12)c1nc2cccc(F)c2c(=O)n1-c1ccccc1 [Idelalisib] | 0.983
Cc1ccc(-c2ncc(Cl)cc2-c2ccc(S(C)(=O)=O)cc2)cn1 [Etoricoxib] | 1.17
CNC(=O)c1cc(Oc2ccc(NC(=O)Nc3ccc(Cl)c(C(F)(F)F)c3)c(F)c2)ccn1 [Regorafenib] | 0.792
CC(C)(C#N)c1cc(Cn2cncn2)cc(C(C)(C)C#N)c1 [Anastrozole] | 1.02
Nc1cccc2c1C(=O)N(C1CCC(=O)NC1=O)C2=O (stereo not drawn) [Pomalidomide] | 1.15
Cc1cn(-c2cc(NC(=O)c3ccc(C)c(Nc4nccc(-c5cccnc5)n4)c3)cc(C(F)(F)F)c2)cn1 [Nilotinib] | 0.969
O=c1[nH]c(=O)n([C@H]2C[C@H](O)[C@@H](CO)O2)cc1C(F)(F)F [Trifluridine] | 1.12
CCc1cnn2c(NCc3ccc[n+]([O-])c3)cc(N3CCCC[C@H]3CCO)nc12 [Dinaciclib] | 0.212 (active)
Cn1cnc2c(F)c(Nc3ccc(Br)cc3F)c(C(=O)NOCCO)cc21 [Binimetinib] | 0.934
CC1(COc2ccc3c(c2)ncn3-c2ccc3cccc(N4CCC(N)CC4)c3n2)COC1 [Crenolanib] | 0.873

SMILES | cell viability
CCCS(=O)(=O)Nc1ccc(F)c(C(=O)c2c[nH]c3ncc(-c4ccc(Cl)cc4)cc23)c1F [Vemurafenib] | 0.746
COc1ccc2cc1Oc1ccc(cc1)C[C@H]1c3cc(c(OC)cc3CCN1C)Oc1c(OC)c(OC)cc3c1[C@H](C2)N(C)CC3 [Tetrandrine] | 1.25
CN(C)C(=O)COC(=O)Cc1ccc(OC(=O)c2ccc(N=C(N)N)cc2)cc1.CS(=O)(=O)O [Camostat mesilate] | 0.975
CCN(CC)C(=S)SSC(=S)N(CC)CC [Disulfiram] | 1.05
COC(=O)[C@]12CCC(C)(C)C[C@H]1[C@H]1C(=O)C=C3[C@@]4(C)C=C(C#N)C(=O)C(C)(C)[C@@H]4CC[C@@]3(C)[C@]1(C)CC2 [Bardoxolone Methyl] | 0.0925 (active)
CC1=C(CC(=O)O)c2cc(F)ccc2/C1=C\c1ccc(S(C)=O)cc1 (stereo not drawn) [Sulindac] | 0.963
COc1c(OCCCN2CCOCC2)ccc2c1N=C(NC(=O)c1cnc(N)nc1)N1CCN=C21 [Copanlisib] | 0.829
N#CC[C@H](C1CCCC1)n1cc(-c2ncnc3[nH]ccc23)cn1 [(R)-Ruxolitinib] | 1.1
COc1cc(N2CCC(N3CCN(C)CC3)CC2)ccc1Nc1ncc(Cl)c(Nc2ccccc2P(C)(C)=O)n1 [Brigatinib] | 0.91
CC1(C)O[C@H]2CC(=O)OC[C@]23[C@H]2CC[C@@]4(C)[C@H](c5ccoc5)OC(=O)[C@H]5O[C@]54[C@]2(C)C(=O)C[C@@H]13 [Limonin] | 1.21
O=c1cc(-c2ccc(O)cc2)oc2cc(O)cc(O)c12 [Apigenin] | 1.09
COc1cc2nccc(Oc3ccc(NC(=O)NC4CC4)c(Cl)c3)c2cc1C(N)=O [Lenvatinib] | 0.784
CN(C)C/C=C/C(=O)Nc1cc2c(Nc3ccc(F)c(Cl)c3)ncnc2cc1O[C@H]1CCOC1.O=C(O)/C=C\C(=O)O.O=C(O)/C=C\C(=O)O [Afatinib Dimaleate] | 1.13
CC(C)CN(C[C@@H](O)[C@H](Cc1ccccc1)NC(=O)O[C@H]1CCOC1)S(=O)(=O)c1ccc(N)cc1 [Amprenavir] | 0.952
COC(=O)N[C@@H](C)CNc1nccc(-c2cn(C(C)C)nc2-c2cc(Cl)cc(NS(C)(=O)=O)c2F)n1 [Encorafenib] | 0.972
COC(=O)/C=C/C(=O)OC [Dimethyl fumarate] | 1.33
Cl.Cl.Cl.Cl.Cl.Cl.Cl.Cl.c1cc(CN2CCCNCCNCCCNCC2)ccc1CN1CCCNCCNCCCNCC1 [AMD 3100 octahydrochloride] | 1.14
Oc1c(I)cc(Cl)c2cccnc12 [Clioquinol] | 0.798
